Laboratory results published in the supplement of paper PMC13380429.

Test system: Vero E6 infected with SARS-CoV-2
Assay: inhibition of SARS-CoV-2 cytopathic effect; higher = more antiviral protection, active = above 15
Details: 48 h

| Compound | inhibition of SARS-CoV-2 cytopathic effect (1 nM) | inhibition of SARS-CoV-2 cytopathic effect (8.33 nM) | inhibition of SARS-CoV-2 cytopathic effect (100 nM) | inhibition of SARS-CoV-2 cytopathic effect (833.33 nM) | inhibition of SARS-CoV-2 cytopathic effect (10000 nM) |
| --- | --- | --- | --- | --- | --- |
| C=C[C@H]1CN2CC[C@H]1C[C@H]2[C@H](O)c1ccnc2ccccc12 [cinchonidine] | -0.165% (inactive) | 2.44% (inactive) | 2.67% (inactive) | 3.6% (inactive) | 2.49% (inactive) |
| COc1cc(S(C)(=O)=O)ccc1Nc1nc2ccc(-c3ccc(NC(=O)[C@H](C)c4ccc(F)cc4)cc3)cn2n1 | 0.71% (inactive) | -3.05% (inactive) | 0.88% (inactive) | -5.66% (inactive) | -4.51% (inactive) |
| CC[N+]1(C)CCCC(OC(=O)C(O)(c2ccccc2)c2ccccc2)C1 (stereo not given) [pipenzolate] | -0.09% (inactive) | -0.02% (inactive) | -2.48% (inactive) | -0.83% (inactive) | -1.6% (inactive) |
| O=C(Nc1cc(-c2ccccc2)nn1-c1ccccc1F)c1ccc([N+](=O)[O-])cc1 | -0.89% (inactive) | 1.45% (inactive) | 1.23% (inactive) | -3.16% (inactive) | 2.79% (inactive) |
| CN1C(=O)CC[C@H]1c1cccnc1 [cotinine] | -0.33% (inactive) | -1.5% (inactive) | -0.09% (inactive) | 0.39% (inactive) | 0.17% (inactive) |
| COc1ccc(N(C(=O)Oc2c(C)cccc2C)c2ccnc(Nc3ccc(N4CCN(C)CC4)cc3)n2)c(OC)c1 | 0.25% (inactive) | 1.54% (inactive) | 0.43% (inactive) | 0.02% (inactive) | -1.27% (inactive) |
| CC(CC(C(N)=O)(c1ccccc1)c1ccccc1)N(C)C (stereo not given) [aminopentamide] | -1.11% (inactive) | -1.56% (inactive) | -1.71% (inactive) | 0.24% (inactive) | -0.57% (inactive) |
| CCO[C@@H](Cc1ccc(OCCc2ccc(OS(C)(=O)=O)cc2)cc1)C(=O)O [tesaglitazar] | -2.83% (inactive) | -3.5% (inactive) | 0.15% (inactive) | -2.48% (inactive) | 1.52% (inactive) |
| CN1C(=O)N(c2cc(Cl)cc(Cl)c2)C(=O)[C@]12CN(Cc1cc(C(=O)O)cs1)C[C@H]2c1ccc(C#N)cc1 | -1.94% (inactive) | 0.44% (inactive) | 1.44% (inactive) | 0.49% (inactive) | -0.22% (inactive) |
| NCCS(=O)(=O)O [taurine] | -2.1% (inactive) | -0.91% (inactive) | -1.56% (inactive) | 0.1% (inactive) | -0.28% (inactive) |
| CSc1ccccc1Nc1nc(N2CCNCC2)nc2c(NCC3CC3)ncnc12 | 1.44% (inactive) | 1.6% (inactive) | 1.17% (inactive) | 0.92% (inactive) | -33.2% (inactive) |
| O=C(Nc1ccc(Br)cc1)c1cc(Br)cc(Br)c1O [tribomsalan] | -1.03% (inactive) | -3.93% (inactive) | -1.03% (inactive) | -0.02% (inactive) | 6.65% (inactive) |
| COC(=O)C1=C(C)NC(C)=C(C(=O)OC2CCCN(Cc3ccccc3)C2)C1c1cccc([N+](=O)[O-])c1 (stereo not given) [benidipine] | -0.65% (inactive) | -0.51% (inactive) | -1.47% (inactive) | -0.97% (inactive) | -3.67% (inactive) |
| COC(=O)c1cc(OC)c2c(c1-c1c(C(=O)OC)cc(OC)c3c1OCO3)OCO2 [bifendate] | 1.14% (inactive) | 2.56% (inactive) | 3.5% (inactive) | 1.43% (inactive) | 1.73% (inactive) |
| COc1ccc([C@]2(C#N)CC[C@@H](C(=O)O)CC2)cc1OC1CCCC1 [cilomilast] | -1.82% (inactive) | -3.26% (inactive) | -2.36% (inactive) | -1.23% (inactive) | -0.83% (inactive) |
| Cc1c(-c2ccnn2C)cc(C(=O)NCc2ccc(S(C)(=O)=O)cn2)c(=O)n1-c1cccc(C(F)(F)F)c1 | -2.24% (inactive) | -0.81% (inactive) | -0.79% (inactive) | -2.96% (inactive) | -0.81% (inactive) |
| CCN(CC)C(=O)N1CCN(C)CC1 [diethylcarbamazine] | -4.87% (inactive) | -4.75% (inactive) | -2.46% (inactive) | 0.55% (inactive) | -2.31% (inactive) |
| CC[C@@H](C)N(C)C(=O)c1cc2ccccc2c(-c2ccccc2Cl)n1 | -0.84% (inactive) | 0.72% (inactive) | -0.6% (inactive) | 2.81% (inactive) | 2.78% (inactive) |
| CNc1cc(OC)c(C(=O)NC2CCN(Cc3ccccc3)C2C)cc1Cl (stereo not given) [nemonapride] | -1.01% (inactive) | 2.19% (inactive) | 0.65% (inactive) | -1.52% (inactive) | 2.33% (inactive) |
| N[C@@]1(C(=O)O)CC[C@H]2[C@H](C(=O)O)[C@H]21 [eglumetad] | 0.4% (inactive) | -0.24% (inactive) | -0.34% (inactive) | -0.18% (inactive) | 2.06% (inactive) |
| c1cnc(N2CCN(Cc3ccc4c(c3)OCO4)CC2)nc1 [piribedil] | -0.1% (inactive) | 15.4% (active) | 1.85% (inactive) | -0.64% (inactive) | 0.85% (inactive) |
| Cc1cncc(CN2CCC(=C3c4ccc(Cl)cc4CCc4cccnc43)CC2)c1 [rupatadine] | -0.79% (inactive) | -0.26% (inactive) | 2.27% (inactive) | 2.5% (inactive) | -9.2% (inactive) |
| Fc1ccc(-n2cc(CCCCN3CCC4(CC3)OCc3ccccc34)c3ccccc32)cc1 [siramesine] | 0.05% (inactive) | 1.88% (inactive) | 1.49% (inactive) | 4.24% (inactive) | 28.7% (active) |
| CN(C)CCOc1ccc(/C(=C(/CCCl)c2ccccc2)c2ccccc2)cc1 [toremifene] | 1.37% (inactive) | 1.85% (inactive) | 1.34% (inactive) | 2.22% (inactive) | 23.7% (active) |
| Cn1cnc([N+](=O)[O-])c1Sc1ncnc2[nH]cnc12 [azathioprine] | -3.67% (inactive) | 2.21% (inactive) | 2.74% (inactive) | 3.46% (inactive) | -3.46% (inactive) |
| Cn1c(=O)c(F)c(Nc2ccc(I)cc2F)c2c(=O)n(C[C@@H](O)CO)cnc21 | -3.03% (inactive) | -6.23% (inactive) | -11% (inactive) | -11.6% (inactive) | -12.3% (inactive) |
| C=C1/C(=C\C=C2/CCC[C@]3(C)[C@@H]([C@H](C)CC[C@@H](O)C(C)C)CC[C@@H]23)C[C@@H](O)C[C@@H]1O [tacalcitol] | -1.15% (inactive) | -0.65% (inactive) | 1.63% (inactive) | 1.18% (inactive) | 1.31% (inactive) |
| O=c1ccc2cc(O[C@@H]3O[C@H](CO)[C@@H](O)[C@H](O)[C@H]3O)c(O)cc2o1 [esculin] | -1.01% (inactive) | -0.49% (inactive) | -1.32% (inactive) | -1.49% (inactive) | -0.95% (inactive) |
| CC(NC(=O)c1ccccc1/N=C/c1c(O)ccc2ccccc12)c1ccccc1 (stereo not given) [sirtinol] | 3.41% (inactive) | -0.75% (inactive) | -3.54% (inactive) | -2.85% (inactive) | 0.96% (inactive) |
